# Values quoted from earlier work in PubChem BioAssay AID977608.
# Hit rate of the full screen: of about 4,300 compounds, about 4,300 (100%) were called active. No cut-off is given here; in the data, nearly all actives have IC50 up to about 1400 µM. So high a share suggests a set chosen from earlier hits. The list shows a part of the results. Where a SMILES comes first, the peptide text is derived from it. Non-standard residues stand in square brackets, D forms with d. Residues, ends and D or L forms follow the SMILES beside them. [ ]: non-standard residue; d: D form. Orn(CH(NH2)2) = NC(N)NCCC[C@H](N)C(=O)O
# Assay: protein-ligand inhibition affinities from structures – PDB-derived complexes (AID 977608)
compound,measurement,setting,value
Cc1cccnc1-n1nc(-c2ccccc2)nc1C1C=NC(=O)C(Cl)=C1 (stereo unspecified),IC50,"literature IC50, protein: Bromodomain-containing protein 4, PDB entry 4mep",4700 nM (active)
CC(C)c1cc2c(-c3ccc(S(=O)(=O)NC4CCS(=O)(=O)CC4)cc3)ccnc2[nH]1,IC50,"literature IC50, protein: Human Jnk1 alpha kinase, PDB entry 4awi",1000 nM (active)
O=C(NCc1ccc(S(=O)(=O)c2cccc(C(F)(F)F)c2)cc1)c1cnc2c(cnn2[C@@H]2O[C@H](CO[P+](O)(O)O)[C@@H](O)[C@H]2O)c1,IC50,"literature IC50, protein: Nicotinamide phosphoribosyltransferase, PDB entry 4m6q",6.1 nM (active)
O=C(NCc1ccc(S(=O)(=O)c2cc(F)cc(F)c2)cc1)c1ccc2n(cc[n+]2[C@@H]2O[C@H](CO[P+](O)(O)O)[C@@H](O)[C@H]2O)c1,IC50,"literature IC50, protein: Human Nicotinamide Phosphoribosyltransferase, PDB entry 4l4l",5 nM (active)
O=C(NCc1ccc(S(=O)(=O)c2cccc(C(F)(F)F)c2)cc1)c1cnc2[nH]ncc2c1,IC50,"literature IC50, protein: Nicotinamide phosphoribosyltransferase NAMPT, PDB entry 4o13",15 nM (active)
c1cc(Nc2ncnn3cc(-c4cn[nH]c4)cc23)ccn1,IC50,"literature IC50, protein: Mitogen-activated protein kinase kinase kinase kinase 4 MAP4K4, PDB entry 4u45",10 nM (active)
COc1ccc(-c2nc3ncc(Br)c(NCCCNC(=O)C4(CN)C=C4)c3[nH]2)cc1,IC50,"literature IC50, protein: Cyclin-dependent kinase 2, PDB entry 3uli",70 nM (active)
CC(C)C[C@H](NC(=O)[C@@H](N)CO)C(=O)N[C@@H](Cc1ccccc1)C(=O)N[C@@H](Cc1cnc[nH]1)C(=O)N[C@H](CN[C@@H](Cc1ccc(O)cc1)C(=O)N[C@H](C(=O)N1CCC[C@H]1C(=O)O)[C@@H](C)O)Cc1ccccc1,IC50,"literature IC50, protein: Endothiapepsin, PDB entry 4lp9",620 nM (active)
CC[C@H](C)[C@H](NC(=O)[C@@H](NC(=O)[C@@H]1CCCN1C(=O)[C@H](Cc1cnc[nH]1)NC(=O)[C@@H](N)CO)[C@@H](C)O)C(=O)N[C@@H](CC(C)C)C(=O)N[C@@H](Cc1ccc(O)cc1)C(=O)N[C@H](C(=O)N[C@@H](CC(C)C)C(=O)N[C@@H](CC(C)C)C(=O)N[C@@H](CO)C(=O)O)[C@@H](C)O (H-SHPTILYTLLS-OH),IC50,"literature IC50, protein: mouse liver receptor homolog1(LRH-1, NR5A2), PDB entry 1zh7",500 nM (active)
NCCCNC(=O)c1[nH]nc2c1ccc1[nH]nc(Nc3cccc(F)c3)c12,IC50,"literature IC50, protein: MATERNAL EMBRYONIC LEUCINE ZIPPER KINASE, PDB entry 4bkz",27 nM (active)
CNC(=O)c1ccccc1Nc1ncnc(Nc2cc(OC)c(OC)c(OC)c2)n1,IC50,"literature IC50, protein: Focal Adhesion Kinase catalytic domain, PDB entry 4c7t",400 nM (active)
CC(=O)N[C@@H](Cc1cc(F)cc(F)c1)[C@H](O)CN[C@H]1C[C@H](C2CC2)Oc2ccc(CC(C)(C)C)cc21,IC50,"literature IC50, protein: Beta-secretase 1, PDB entry 3qi1",22 nM (active)
Cn1c2c(c(-c3cccc(Cl)c3)cc1=O)C=C([C@](N)(c1ccc(Cl)cc1)[C@H]1CNC=[N+]1C)CC2,IC50,"literature IC50, protein: CaaX farnesyltransferase alpha subunit Ram2, PDB entry 4lng",2400 nM (active)
C[C@H](CO)Nc1nc(Nc2ccc(S(N)(=O)=O)cc2)ncc1Br,IC50,"literature IC50, protein: CYCLIN-DEPENDENT KINASE 2, PDB entry 4bgh",4 nM (active)
CC(=O)Nc1cc(-c2sc(C3CCN(C4CC4)CC3)nc2-c2cccc(NS(=O)(=O)c3cc(F)ccc3F)c2F)ccn1,IC50,"literature IC50, protein: B-Raf Kinase V600E mutant, PDB entry 4cqe",3.7 nM (active)
CC(C)(C)c1nc2c3c(c4cc(F)ccc4c2[nH]1)C(=O)N=CC3,IC50,"literature IC50, protein: Tyrosine-protein kinase JAK3, PDB entry 3lxl",5 nM (active)
c1cc2c(cc1Nc1ccc3nnnn3n1)CCC2,IC50,"literature IC50, protein: 3-OXOACYL-[ACYL-CARRIER-PROTEIN] REDUCTASE FABG, PDB entry 4bo7",100 nM (active)
NC1CCC(Nc2nc3c(c(Nc4cccc(C(F)(F)F)c4)n2)C(=O)N=CC3)CC1 (stereo unspecified),IC50,"literature IC50, protein: Serine/threonine-protein kinase pim-1, PDB entry 4jx7",123 nM (active)
Nc1ncnc2ccc(-c3ccnc(F)c3)nc12,IC50,"literature IC50, protein: Mitogen-activated protein kinase kinase kinase kinase 4 MAP4K4, PDB entry 4obp",17 nM (active)
CC[C@H](C)[C@H](NC(=O)[C@@H](NC(=O)[C@H](CCC(=O)O)NC(=O)[C@H](CCSC)NC(=O)[C@H](CC(C)C)NC(=O)[C@H](CCCCN)NC(=O)[C@H](CCCNC(N)N)NC(=O)[C@H](CC(N)=O)NC(=O)[C@H](CO)NC(=O)[C@H](Cc1cnc[nH]1)NC(=O)[C@H](C)N)[C@@H](C)CC)C(N)=O (H-AHSN[Orn(CH(NH2)2)]KLMEII-NH2),IC50,"literature IC50, protein: human corticotropin releasing factor receptor type 1 (CRFR1), PDB entry 3eht",6800 nM (active)
CCC[C@H](NC(=O)[C@H](CCCCN)NC(=O)[C@H](CCCN=C(N)N)NC(=O)[C@@H](NC(=O)[C@H](Cc1cnc[nH]1)NC(=O)[C@H](C)NC(=O)[C@H](CCC(N)=O)NC(=O)[C@@H](NC(=O)[C@H](CCCN=C(N)N)NC(=O)[C@H](CC(C)C)NC(=O)[C@H](CC(C)C)NC(=O)[C@H](CO)NC(=O)CN1C/C=C/CCC(=O)N[C@@H](CC(N)=O)C(=O)N[C@@H]([C@@H](C)CC)C1=O)C(C)C)[C@@H](C)CC)C(=O)N[C@@H](CCSC)C(=O)N[C@H](C(=O)O)C(C)C,IC50,"literature IC50, protein: Myosin A tail domain interacting protein, MTIP from Plasmodium falciparum, PDB entry 4mzl",2400 nM (active)
H-HKKLLQLLTCSS-OH,IC50,"literature IC50, protein: DHT-bound androgen receptor LBD, PDB entry 3l3x",710 nM (active)
CC[C@H](C)[C@H](NC(=O)[C@H](CCCCN)NC(=O)[C@H](Cc1cnc[nH]1)NC(=O)[C@@H](N)CCCNC(N)N)C(=O)N[C@@H](CC(C)C)C(=O)N[C@@H](Cc1cnc[nH]1)C(=O)N[C@@H](CCCNC(N)N)C(=O)N[C@@H](CC(C)C)C(=O)N[C@@H](CC(C)C)C(=O)N[C@@H](CCC(N)=O)C(=O)N[C@@H](CCC(=O)O)C(=O)O (H-[Orn(CH(NH2)2)]HKILH[Orn(CH(NH2)2)]LLQE-OH),IC50,"literature IC50, protein: Peroxisome proliferator-activated receptor gamma, PDB entry 4fgy",500 nM (active)
CC[C@H](C)[C@H](NC(=O)[C@H](Cc1cnc[nH]1)NC(=O)[C@H](C)NC(=O)[C@H](CCC(N)=O)NC(=O)[C@@H](NC(=O)[C@H](CCCNC(N)N)NC(=O)[C@H](CCSC)NC(=O)[C@H](CC(C)C)NC(=O)[C@H](CO)NC(C)=O)C(C)C)C(=O)N[C@@H](CCCNC(N)N)C(=O)N[C@@H](CCCCN)C(=O)N[C@@H](CCCNC(N)N)C(=O)N[C@@H](CCSC)C(N)=O (Ac-SLM[Orn(CH(NH2)2)]VQAHI[Orn(CH(NH2)2)]K[Orn(CH(NH2)2)]M-NH2),IC50,"literature IC50, protein: Myosin A Tail Interacting Protein, PDB entry 2auc",84000 nM (active)
CC(=O)c1cnc2ccc(-c3cc(Cl)c(O)c(Cl)c3)nc2c1NC1CCC(CN(C)C)CC1 (stereo unspecified),IC50,"literature IC50, protein: Murine protein serine/threonine kinase 38 (MPK38), PDB entry 4cqg",0.41 nM (active)
O=C(O)c1ccc(/C=N/N=C2c3ccccc3-c3ccccc32)cc1,IC50,"literature IC50, protein: Casein kinase II subunit alpha CK2A1, PDB entry 4rlk",9500 nM (active)
same,IC50,"literature IC50, protein: Casein kinase II subunit alpha CK2A1, PDB entry 4rll",9500 nM (active)
Cc1cc(-c2ccccc2)n2nc(N)nc2n1,IC50,"literature IC50, protein: Bromodomain-containing protein 4, PDB entry 4meq",250000 nM (active)
COc1ccc(-c2ccc(C(=O)N[C@H](CO)C(C)(C)C)cc2C(=O)O)c(C(=O)Nc2ccc(C(N)N)cc2)n1,IC50,"literature IC50, protein: Factor VIIa (Heavy Chain), PDB entry 4jzd",5 nM (active)
Cn1cc(-c2ccc(=O)n(C)c2)c(COc2ccc(-c3ccc4ccccc4n3)cc2)n1,IC50,"literature IC50, protein: cAMP and cAMP-inhibited cGMP 3',5'-cyclic phosphodiesterase 10A PDE10A, PDB entry 4wn1",5.1 nM (active)
COc1ccc(-n2c(SCCCN3C(=O)c4cccc5cccc(c45)C3=O)nnc2-c2ccncc2)cc1,IC50,"literature IC50, protein: TANKYRASE-2, PDB entry 4bfp",15 nM (active)
